A selection: hits, their analogues and other compounds. The true share with any hit is near 6%.
Tau ThT inhib – blocks human tau fibril formation measured by thioflavin T; Potency, µM (titrated, usually from 57.4 µM), most hits filed as inhibitors; recombinant tau K18 P301L, heparin-induced fibrillization, ThT fluorescence; AID 1460; actives 2.1% (n = 270,000); P10636; note: nearly all actives have a fitted effect of over 55% in size
Target sequence (P10636 561-689 P618L limits assumed): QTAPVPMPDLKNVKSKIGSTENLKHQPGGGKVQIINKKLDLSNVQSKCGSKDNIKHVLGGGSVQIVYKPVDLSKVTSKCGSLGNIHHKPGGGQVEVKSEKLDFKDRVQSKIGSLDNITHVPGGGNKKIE
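Aggregation was driven by heparin (20 uM final) acting on recombinant tau […] bearing P301L in 100 mM sodium acetate pH 7; fibrils were detected with Thioflavin T.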
PLK1 PBD block – inhibitors of human PLK1 polo-box domain binding; P53350; Plk1 PBD binding of FITC phosphopeptide, fluorescence polarization; Potency, µM, hits mostly inhibitors; actives 2.8% (n = 360,000); AID 720504; note: series mostly up to about 57 µM; nearly all actives have a fitted effect of over 65% in size
Target sequence (P53350 whole entry, looked up, the tested form may be a part): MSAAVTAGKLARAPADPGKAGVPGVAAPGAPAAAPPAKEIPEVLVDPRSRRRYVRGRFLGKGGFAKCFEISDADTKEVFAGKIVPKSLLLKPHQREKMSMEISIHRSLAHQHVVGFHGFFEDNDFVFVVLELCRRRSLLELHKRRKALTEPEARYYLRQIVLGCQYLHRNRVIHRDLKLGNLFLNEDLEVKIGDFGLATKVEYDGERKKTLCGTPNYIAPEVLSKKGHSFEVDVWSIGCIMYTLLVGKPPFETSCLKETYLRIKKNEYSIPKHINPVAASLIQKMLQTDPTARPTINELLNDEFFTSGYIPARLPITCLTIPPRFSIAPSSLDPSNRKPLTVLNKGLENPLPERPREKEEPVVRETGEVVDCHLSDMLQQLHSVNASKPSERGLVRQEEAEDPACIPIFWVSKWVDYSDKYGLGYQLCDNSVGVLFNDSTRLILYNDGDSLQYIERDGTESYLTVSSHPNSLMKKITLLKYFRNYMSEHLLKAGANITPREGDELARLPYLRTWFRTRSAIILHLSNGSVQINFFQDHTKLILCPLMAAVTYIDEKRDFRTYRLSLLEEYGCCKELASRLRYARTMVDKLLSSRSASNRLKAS
Sfp inh – blocks B. subtilis Sfp PPTase activity; Q9F4F7; actives 3.5% (n = 310,000); Biochemical Sfp PPTase activity, qHTS; Potency, µM, actives largely listed as inhibitors; AID 1490;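 note: the enzyme is Sfp with the accession as filed and its product quenches rhodamine fluorescence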
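After 15 min at room temperature with compound, 15 nM Sfp received 5 uM rhodamine-CoA plus 12.5 uM BHQ-2-ybbR (50 mM Hepes pH 7.6, 10 mM MgCl2). Rate came from the fluorescence difference over 30 min, ex 525/em 598 nm.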
VDR inh – blocks the human vitamin D receptor; actives 0.93% (n = 400,000); P11473; AID 504847; VDR-SRC2-3 peptide fluorescence polarization, 2 h; Potency, µM, most hits filed as inhibitors
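The screen uses fluorescence polarization to detect compounds that interfere with recruitment of the SRC2-3 coactivator peptide to VDR; plates are read after 2 h at room temperature.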
Tau fluor counter – counter-screen for tau fibril formation inhibitors | tau K18 P301L (four-repeat tau fragment) Alexa594 fluorescence, heparin fibrillization | actives 0.93% (n = 280,000) | Potency, µM (top dose mostly 57.7 µM); note: nearly all actives have a fitted effect of over 55% in size
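Human K18 P301L tau (15 uM unlabeled plus 0.24 uM Alexa 594-labeled, final) in 100 mM sodium acetate pH 7 was mixed with compound and 20 uM heparin and incubated 6 hr at 37 C.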
Tau FP inhib – tau fibrillization inhibition (FP) | K18 P301L tau heparin fibrillization, Alexa594 FP, 6 h | AID 1468 | Potency, µM (highest dose often 57.7 µM), most hits filed as inhibitors | P10636 | actives 0.39% (n = 280,000); note: nearly all actives have a fitted effect of over 55% in size
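K18 P301L tau (15 uM unlabeled/0.24 uM Alexa 594-labeled, final) + compound + heparin 20 uM final; 100 mM NaOAc pH 7; 6 hr 37 C; ThT 30 uM final added, 1 hr RT; FP ex 555/em 632 nm.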
Numbers stand for hits; [ ] = dose if it differs, or a comment. Calls come from the whole dose curve; as a rule, active = well fitted curve in the direction sought with a large enough effect; inconclusive = small, poorly fitted or top-dose-only effect, or another doubt; inactive = no such curve, though single readings can be large; an effect the other way counts as inactive or inconclusive.

What do the screens show for `COCCN(C(=O)COC(=O)CCc1nc2ccccc2s1)c1c(N)n(Cc2ccccc2)c(=O)[nH]c1=O`?
PLK1 PBD block: inactive; Sfp inh: inactive; VDR inh: inactive

What do the screens show for `Cc1cccc(Cn2c(=O)n(-c3ccc(CC(=O)NCc4ccco4)cc3)c(=O)c3sccc32)c1`?
Tau ThT inhib: inactive; PLK1 PBD block: inactive; Sfp inh: 22µM; VDR inh: inactive; Tau fluor counter: inactive; Tau FP inhib: inactive

Results for CC(C)NC(=O)CSc1nc2ccccc2n1-c1ccccc1 ?
Tau ThT inhib: inactive; PLK1 PBD block: inactive; Sfp inh: inactive; VDR inh: inactive; Tau fluor counter: inactive; Tau FP inhib: inactive

Results for Cc1ccc(NC(=S)N(CCCN2CCOCC2)Cc2ccccn2)cc1 ?
Tau ThT inhib: inactive; PLK1 PBD block: inactive; Sfp inh: inactive; VDR inh: inactive; Tau fluor counter: inactive; Tau FP inhib: inactive

How did COc1cccc(-c2nc(SCC(=O)NCC3CCCO3)c(-c3ccc(Cl)cc3)[nH]2)c1 (stereo not drawn) do in these assays?
Tau ThT inhib: inconclusive; VDR inh: inactive; Tau fluor counter: 12.6µM[quencher]; Tau FP inhib: inactive

What do the screens show for `CCN1/C(=C/C(=O)c2ccco2)Sc2ccccc21`?
Tau ThT inhib: inactive; PLK1 PBD block: inconclusive; Sfp inh: 50.1µM; VDR inh: inactive; Tau fluor counter: inactive; Tau FP inhib: inactive

How did O=C(NN=C1c2ccccc2-c2ccccc21)c1ccccc1 do in these assays?
Tau ThT inhib: 22µM; PLK1 PBD block: inactive; Sfp inh: inconclusive; VDR inh: inactive; Tau fluor counter: inactive; Tau FP inhib: inconclusive

Results for COc1ccc(-n2ccn(CC(=O)Nc3ccc(C)cc3C)c(=O)c2=O)cc1 ?
Tau ThT inhib: inconclusive; VDR inh: inactive; Tau fluor counter: inactive; Tau FP inhib: inactive

How did CCC(=O)Nc1cc(=O)[nH]c2ncnn12 do in these assays?
Tau ThT inhib: inactive; PLK1 PBD block: inactive; Sfp inh: inactive; VDR inh: inactive; Tau fluor counter: inactive; Tau FP inhib: inactive

What do the screens show for `CC(C)C[C@H]1CN(CCCC[C@H]2CNC(=O)C(=O)N2CC2CCCCC2)C(=O)C(=O)N1Cc1ccccc1`?
PLK1 PBD block: inactive

What do the screens show for `CC(C)Oc1ccc(S(=O)(=O)N2CCOCC2)cc1NC(=O)c1ccc(Cl)c(S(=O)(=O)N2CCOCC2)c1`?
PLK1 PBD block: inactive

How did N#CCCn1nc(-c2ccccc2)c2ccccc2c1=O do in these assays?
PLK1 PBD block: inactive; Sfp inh: inactive; VDR inh: inactive

What do the screens show for `Cc1ccccc1CNC(=O)C1CCN(S(=O)(=O)Cc2ccccc2)CC1`?
Tau ThT inhib: inactive; VDR inh: inactive; Tau fluor counter: inactive; Tau FP inhib: inactive

How did CC(=O)Nc1sc(/C(C#N)=C/c2ccc(Cl)c(Cl)c2)nc1-c1ccc(C)cc1 do in these assays?
Tau ThT inhib: inconclusive; PLK1 PBD block: inactive; Sfp inh: 16µM; VDR inh: inactive; Tau fluor counter: inactive; Tau FP inhib: inactive

How did COc1ccc(NC(=O)CN(C)C(=O)Cc2ccc3c(c2)CCC3)cc1 do in these assays?
PLK1 PBD block: inconclusive; Sfp inh: inactive; VDR inh: inactive

How did COC(=O)c1ccccc1S(=O)(=O)N1CCc2nc(COc3ccccc3)c3c(c2C1)CO[C@@H](C)C3 do in these assays?
Tau ThT inhib: inactive[11.5 µM]; Sfp inh: inactive; Tau fluor counter: inactive[11.6 µM]; Tau FP inhib: inactive[11.6 µM]

How did c1ccc2c(N3CCOCC3)nc(-c3ccoc3)nc2c1 do in these assays?
Sfp inh: inactive; VDR inh: inconclusive

How did COc1cccc(Nc2nc3cc(C)ccc3cc2C)c1 do in these assays?
PLK1 PBD block: inactive

How did COc1ccc(C(c2c(O)nc(SC)n(C)c2=O)c2c(O)nc(SC)n(C)c2=O)cc1O do in these assays?
Tau ThT inhib: inconclusive; PLK1 PBD block: inactive; Sfp inh: 50µM; VDR inh: inactive; Tau fluor counter: inactive; Tau FP inhib: inconclusive

Results for CN(CC(=O)Nc1ccccc1C(F)(F)F)Cc1c(O)ccc2ccccc12 ?
PLK1 PBD block: 12µM; Sfp inh: inactive; VDR inh: inconclusive

How did Fc1ccccc1/C=N/n1cc(-c2ccccc2)[nH]c1=S do in these assays?
Tau ThT inhib: inconclusive; PLK1 PBD block: inactive; Sfp inh: 89µM; VDR inh: inactive; Tau fluor counter: inconclusive; Tau FP inhib: inactive

Results for COC(=O)c1ccc2cc(OC)c(OC)cc2c1 ?
PLK1 PBD block: inactive

How did COc1cccc(/C=N/NC(=O)c2cc3cc([N+](=O)[O-])ccc3s2)c1O do in these assays?
Tau ThT inhib: 2.24µM; PLK1 PBD block: inconclusive; Sfp inh: inconclusive; VDR inh: inactive; Tau fluor counter: inconclusive; Tau FP inhib: inactive

How did Cc1cc(C)nc(SCC(=O)NC2CCCC2)n1 do in these assays?
Tau ThT inhib: inactive; PLK1 PBD block: inactive; Sfp inh: inactive; VDR inh: inactive; Tau fluor counter: inactive; Tau FP inhib: inactive

What do the screens show for `COc1cc2cc3c4c(cc(OC)c(OC)c4c2cc1OC)CCN3C`?
Tau ThT inhib: 10µM; Sfp inh: 71µM; Tau fluor counter: 13µM[quencher]; Tau FP inhib: inconclusive

How did O=C1c2ccccc2C(=O)c2c(Nc3ccc(CCO)cc3)ccc(O)c21 do in these assays?
Tau ThT inhib: 2.8µM; PLK1 PBD block: inactive; Sfp inh: inconclusive; VDR inh: inconclusive; Tau fluor counter: 1.8µM[quencher]; Tau FP inhib: inconclusive

How did O=C(Cn1c2ncccc2c(=O)n1-c1ccccc1)Nc1cccc(C(F)(F)F)c1 do in these assays?
Tau ThT inhib: inactive; VDR inh: inactive; Tau fluor counter: inactive; Tau FP inhib: inactive

What do the screens show for `NCCCCCCC(O)(P(=O)(O)O)P(=O)(O)O`?
Sfp inh: inactive; VDR inh: inactive

Results for CCOC(=O)c1cc(NC(=O)CNCC(c2ccccc2)N(C)C)cc(C(=O)OCC)c1 (stereo not drawn) ?
PLK1 PBD block: inactive; Sfp inh: inactive; VDR inh: inactive

How did CCN1CCCC1CNC(=O)c1ccc2c(c1)NC(=O)/C(=C\c1ccc(C)cc1)S2 (stereo not drawn) do in these assays?
PLK1 PBD block: inactive; Sfp inh: 50µM; VDR inh: inactive

What do the screens show for `O=C(O)c1cccc(NC(=S)N/N=C/c2ccccc2OCc2ccc(Br)cc2)c1`?
Tau ThT inhib: inconclusive; PLK1 PBD block: 24µM; Sfp inh: inactive; VDR inh: inconclusive; Tau fluor counter: inactive; Tau FP inhib: inactive

Results for N#Cc1ccccc1OCC(=O)N1CCN(c2ccccc2)CC1 ?
Tau ThT inhib: inactive; VDR inh: inactive; Tau fluor counter: inactive; Tau FP inhib: inactive

How did CCCCn1c(-c2csc(CC)c2)n[nH]c1=S do in these assays?
Tau ThT inhib: inactive; PLK1 PBD block: inactive; Sfp inh: 20µM; VDR inh: inactive; Tau fluor counter: inactive; Tau FP inhib: inactive

From PubChem
